Measurements: PubChem BioAssay (NCI)
About 79,000 compounds went through this panel and 15% of them were active in at least one assay; those are over-represented in the sample as a whole. No stated cut-off is given here; in the data, active means growth inhibition above about 70%; inactive means the rest.

Assays:
[1] = NCI Yeast Anticancer Drug Screen. Data for the rad50 strain (AID 155);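 further: 0% = growth of vehicle-only cultures of the same strain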; conditions: S. cerevisiae rad50 strain growth inhibition; at 50.0 µM; stronger effect = higher value
Method in brief: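 Inhibition values express reduced yeast growth in compound-treated cultures relative to vehicle-treated controls.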

[2] = NCI Yeast Anticancer Drug Screen. Data for the mec2-1 strain (AID 157); conditions: S. cerevisiae mec2-1 strain, at 50.0 µM, stronger effect = higher value
Method in brief: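 Vehicle-treated cultures served as reference for growth inhibition of compound-exposed mec2-1 yeast.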

[3] = NCI Yeast Anticancer Drug Screen. Data for the sgs1 mgt1 strain (AID 161);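 further: 0% = growth of cultures given vehicle only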; conditions: S. cerevisiae sgs1 mgt1 strain, at 50.0 µM, stronger effect = higher value
Method in brief: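 Genetically altered yeast, compound exposure, growth inhibition relative to vehicle.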

[4] = NCI Yeast Anticancer Drug Screen. Data for the cln2 rad14 strain (AID 165);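 further: 0% = growth equal to vehicle treated cultures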; conditions: S. cerevisiae cln2 rad14 strain, at 50.0 µM, stronger effect = higher value
Method in brief: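 Each compound was tested on cln2 rad14 yeast. Inhibition of growth was calculated against vehicle-exposed controls.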

[5] = NCI Yeast Anticancer Drug Screen. Data for the bub3 strain (AID 167); conditions: S. cerevisiae bub3 mutant strain, at 50.0 µM, stronger effect = higher value
Method in brief: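 Steps: expose the mutant yeast strain to compound; grow alongside vehicle-treated cultures; measure growth; express inhibition against the vehicle cultures.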

[6] = NCI Yeast Anticancer Drug Screen. Data for the mlh1 rad18 strain (AID 175); conditions: S. cerevisiae mlh1 rad18 strain growth inhibition; at 50.0 µM; stronger effect = higher value
Method in brief: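 Vehicle-treated cultures served as the reference for growth inhibition in a yeast strain carrying DNA damage repair alterations exposed to each compound.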

Measured: growth inhibition

N#CCCN1CCCSC1=S
inactive: [1] 6.15% | [2] 17.1% | [3] 4.2% | [4] 4.05% | [5] -3.1% | [6] 1.7%

c1ccc(SCCc2ccncc2)cc1
inactive: [1] 25.1% | [2] 23.8% | [3] 29.7% | [4] -9.65% | [5] 3.85% | [6] 19.6%

CC(=O)OC1=NCC(OC(C)=O)=NC1
inactive: [1] 5.2% | [2] 13.9% | [3] 2.25% | [4] -16.9% | [5] 2.65% | [6] 6.5%

CC(C)(Cc1ccc(Cl)cc1)NC(N)=O
inactive: [1] -35.5% | [2] -73.7% | [3] -21.4% | [4] 3.1% | [5] -44.1% | [6] -31.8%

C[C@@H](O)CO
inactive: [1] 17.8% | [2] -16% | [3] 1.7% | [4] 3.75% | [5] -3.55% | [6] 13.2%

COc1ccc(C(=O)C(c2ccc(OCc3ccccc3)cc2)c2ccc(OCc3ccccc3)cc2)cc1
inactive: [1] 5.4% | [2] -35.8% | [3] -6.35% | [4] 26.9% | [5] -25.7% | [6] -5.55%

CCC1CCN=C(NS(=O)(=O)c2cc(C)c(Cl)cc2S)N1 (centres undefined)
inactive: [1] -29.8% | [2] -5.25% | [3] -25.2% | [4] -18.1% | [5] 4.9% | [6] -33%

C1C[O][Ge]2([O]1)[O]CC[O]2
inactive: [1] -24.9% | [2] -4.95% | [3] -16.2% | [4] 17.1% | [5] -13.2% | [6] -5.95%

CC1CCCCN1S(=O)(=O)N(C)C (centres undefined)
inactive: [1] 8.65% | [2] 27.1% | [3] -4.95% | [4] -6.1% | [5] 9.55% | [6] 6.15%

C/C=C\CCCCCCCCCCCCCCCC
inactive: [1] -1.15% | [2] -12.1% | [3] -0.6% | [4] 13.4% | [5] -6.9% | [6] 16.8%

COc1cc(CN(c2ccccc2C(=O)O)S(=O)(=O)c2ccc(C)cc2)ccc1[N+](=O)[O-]
inactive: [1] 43.9% | [2] 2.65% | [3] 38.2% | [4] -19.6% | [5] -4.5% | [6] 35.6%

CCOC(=O)c1oc2ccc(OC)c3c2c1CCC3
inactive: [1] 2.8% | [2] -1% | [3] 6.3% | [4] 15.4% | [5] 11.6% | [6] 19.6%

O=C(O)CNC(=O)c1cccc(Cl)c1
inactive: [1] 12.4% | [2] 12.3% | [3] 14.7% | [4] 13.3% | [5] 16.9% | [6] 14.6%

NCCNc1nc(NCCN)nc(N(CCN)CCN)n1
inactive: [1] 4.85% | [2] -4.9% | [3] 7.6% | [4] 9% | [5] -17.3% | [6] 4.05%

COCCCN1CC(=O)N2Cc3ccccc3CN2C(=O)C1
inactive: [1] -9.15% | [2] -13% | [3] -15.2% | [4] -3.6% | [5] 2.95% | [6] -4.6%

CC(C)[C@@H]1CC[C@@H](C)C[C@H]1N
inactive: [1] -16.7% | [2] 7.8% | [3] -8.85% | [4] -35.5% | [5] 3.95% | [6] -11.2%

CC1CN(Cc2ccccc2)CCC1N1CCCC1 (centres undefined)
inactive: [1] 24.8% | [2] 11.8% | [3] 27.6% | [4] 29.4% | [5] 23.2% | [6] 21.4%

Cc1cccc(C(=O)NNC(=O)c2ccc3ccccc3c2)c1
inactive: [1] -60.3% | [2] -49.7% | [3] -23.9% | [4] -3.6% | [5] -28.9% | [6] -33.2%

Cn1c2ccccc2c2ccc3c(c21)C(=O)NC3=O
inactive: [1] 15.6% | [2] 10.7% | [3] -7.75% | [4] -7.7% | [5] -21.9% | [6] 13.3%
